Assay outcomes as filed in PubChem.
nsP2pro inh: Primary qHTS for inhibitors of NSP2Pro chikungunya virus (CHIKV). Polyprotein P1234 (Chikungunya virus (strain S27-African prototype)), Q8JUX6. FRET peptide cleavage, nsP2pro, fluorescence 1 h. Potency, µM (top dose mostly 24.9 µM), for the others: top-dose activity change, negative = inhibition, actives largely listed as inhibitors. 1.1% of 31,000 active; note: nearly all actives have a fitted effect of over 60% in size
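Recombinant nsP2pro (150 nM) was preincubated with compound 15 min at room temperature in 10 mM Tris-HCl pH 8.0, 0.01% Tween 20. Peptide 2 FRET substrate (2.5 uM) was then added and fluorescence read after 1 h. Seven-point series, up to 25 uM.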
CHIKV nsP2 cell: Secondary cell base assay for inhibitors of NSP2Pro Chikungunya virus (CHIKV); shares compounds with nsP2pro inh; cell-based CHIKV nsP2 protease reporter assay; Potency, µM (highest dose often 51.1 µM), without a hit: at the highest dose activity change, negative = inhibition, actives largely listed as inhibitors; 10% of 450 active; note: nearly all actives have a fitted effect of over 70% in size
NSP2 full ctr: Selectivity profile for inhibitors of NSP2Pro chikungunya virus (CHIKV): Full length NSP2 enzyme counterscreen (CHIKV-NSP2). Potency, µM (series often up to 50.7 µM), without a hit: at the top dose activity change, negative = inhibition, actives largely listed as inhibitors. shares compounds with nsP2pro inh. 39% of 410 active. Full-length CHIKV NSP2 protease enzymatic counterscreen; note: nearly all actives have a fitted effect of over 65% in size
Furin counter: Selectivity profile for inhibitors of NSP2Pro chikungunya virus (CHIKV): Human furin counterscreen; Recombinant human furin enzymatic counterscreen, fluorogenic substrate; shares compounds with nsP2pro inh; 6% of 410 active; AID 1964102, 2024; Potency, µM (titrated, usually from 50.6 µM), inactives show at the top dose activity change, negative = inhibition, hits mostly inhibitors
Target sequence (P09958 whole entry, looked up): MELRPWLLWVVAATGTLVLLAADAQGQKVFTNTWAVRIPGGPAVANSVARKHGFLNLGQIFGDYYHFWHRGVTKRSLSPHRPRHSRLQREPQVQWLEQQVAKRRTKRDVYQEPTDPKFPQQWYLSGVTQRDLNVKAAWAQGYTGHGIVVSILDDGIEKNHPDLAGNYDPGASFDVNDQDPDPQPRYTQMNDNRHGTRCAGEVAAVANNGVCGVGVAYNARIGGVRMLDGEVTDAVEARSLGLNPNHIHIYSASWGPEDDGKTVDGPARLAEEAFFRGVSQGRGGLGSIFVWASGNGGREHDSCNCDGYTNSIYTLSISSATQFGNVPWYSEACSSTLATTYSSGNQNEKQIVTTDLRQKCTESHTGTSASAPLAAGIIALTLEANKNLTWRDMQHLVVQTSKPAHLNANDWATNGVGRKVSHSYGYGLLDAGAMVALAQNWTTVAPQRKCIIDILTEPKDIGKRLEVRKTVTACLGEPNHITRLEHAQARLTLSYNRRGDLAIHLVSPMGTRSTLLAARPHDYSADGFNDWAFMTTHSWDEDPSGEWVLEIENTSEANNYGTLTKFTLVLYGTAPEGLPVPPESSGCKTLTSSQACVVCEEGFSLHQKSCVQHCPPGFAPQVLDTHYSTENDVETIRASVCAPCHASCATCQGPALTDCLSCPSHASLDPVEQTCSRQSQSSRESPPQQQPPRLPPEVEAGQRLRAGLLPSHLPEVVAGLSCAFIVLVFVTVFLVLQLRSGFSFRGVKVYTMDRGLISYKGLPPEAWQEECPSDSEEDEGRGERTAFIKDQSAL
NS23 peptide cs: Selectivity profile for inhibitors of NSP2Pro chikungunya virus (CHIKV): Endogenous NS2/3 peptide Counterscreen; 34% of 410 active; Purified CHIKV nsP2 protease, endogenous NS2/3 peptide cleavage; shares compounds with nsP2pro inh; Potency, µM (titrated, usually from 51 µM), without a hit: at the highest dose activity change, negative = inhibition, usual class: inhibitors; note: nearly all actives have a fitted effect of over 55% in size
Papain cs: Selectivity profile for inhibitors of NSP2Pro chikungunya virus (CHIKV): Papain Counterscreen | shares compounds with nsP2pro inh | purified papain protease activity, enzymatic inhibition | Potency, µM (doses to about 51 µM), for inactives: at the highest dose activity change, negative = inhibition, usual class: inhibitors | 5% of 410 active
nsP2pro confirm: Confirmatory qHTS for inhibitors of NSP2Pro chikungunya virus (CHIKV). shares compounds with nsP2pro inh. CHIKV nsP2 protease enzymatic activity, qHTS. Potency, µM (doses to about 25.5 µM), for inactives: at the top dose activity change, negative = inhibition, actives largely listed as inhibitors. 43% of 410 active. AID 1964105, 2024; note: nearly all actives have a fitted effect of over 75% in size
HCV NS3 counter: Selectivity profile for inhibitors of NSP2Pro chikungunya virus (CHIKV): NS34A-HCV Counterscreen | HCV NS3/4A protease biochemical counterscreen | 20% of 410 active | shares compounds with nsP2pro inh | Potency, µM (series often up to 50.9 µM), hits mostly inhibitors; note: nearly all actives have a fitted effect of over 55% in size
The depositor's hits bear a star; i = inactive; u = inconclusive; [ ] = remark or other dose. The full list was thinned out, with hits kept by preference. Calls come from the whole dose curve. % is set by controls: 0 for no effect and ±100 for the full control effect; potency is the fitted concentration of half-maximal effect.

SMILES	nsP2pro inh	others
CCC(=O)O[C@H]1C(C)(C)[C@H]([C@@H](O)C(=O)OC)[C@]2(C)C(=O)[C@@]1(O)[C@H]1O[C@]13C1CC(=O)O[C@@H](c4ccoc4)[C@]1(C)CCC32 (stereo partly drawn)	u	CHIKV nsP2 cell=12%[17.6 µM];NSP2 full ctr=u;Furin counter=0%[17.3 µM];NS23 peptide cs=-11%[17.2 µM];Papain cs=-5%[17.2 µM];nsP2pro confirm=u;HCV NS3 counter=u
CN1CCN(c2ccc(Nc3cc(-c4cccc(-n5ccc6cc(C7CC7)cc(F)c6c5=O)c4CO)cn(C)c3=O)nc2)CC1	u	CHIKV nsP2 cell=141%;NSP2 full ctr=47%;Furin counter=-18%;NS23 peptide cs=i;Papain cs=u;nsP2pro confirm=125%;HCV NS3 counter=i
CN1CCc2cc3c(cc2C1C1OC(=O)c2c1ccc1c2OCO1)OCO3 (stereo not drawn)	-11%
Cc1cc(=O)[nH]c2nnc(SCc3ccc(Cl)cc3Cl)n12	-15%
N=c1c2c(ncn1-c1ccccc1)Oc1ccc3ccccc3c1C2c1ccc2c(c1)OCO2 (stereo not drawn)	-14%
O=C(NCCc1c[nH]c2ccc(O)cc12)c1ccc2ccccc2c1O	2%
O=c1ncn(CC2CC2)c2ccc(N3CCC(c4ccccc4)CC3)nc12	-17%[39.2 µM]
C#CCN(Cc1nc(-c2ccccc2OCC)oc1C)C1CCCCC1	i
O=C(Nc1cccc(Cc2ccccc2)n1)c1ccc(-c2cccc([N+](=O)[O-])c2)o1	10µM*	CHIKV nsP2 cell=48%;NSP2 full ctr=u;Furin counter=0%;NS23 peptide cs=-14%;Papain cs=-10%;nsP2pro confirm=u;HCV NS3 counter=i
[Mn].[O]=[Mn][OH].[O]=[Mn][OH]	-3%
Cc1cc(C)nc(NC(=S)N2CCN(c3ccc(F)c(Cl)c3)CC2)c1	-14%
CCNC(=O)N[C@@H]1C=C[C@@H](c2c(C)nn(-c3ccc(C(C)C)cc3)c2C)C1	-4%[39.2 µM]
COc1ccccc1-c1nc2ccccc2s1	i
S=C(Nc1cc(Cl)ccn1)N1CCN(c2cccc(Cl)c2Cl)CC1	i
COc1cncc([C@@H](NC(=O)CCc2c(C)noc2C)C2CC(O)C2)c1 (stereo partly drawn)	i
O=[S+]1([O-])N(c2ccccc2)C[C@@H](O)[C@]12CCN(Cc1ccc(OC(F)F)cc1)C2	-11%
O=C1Nc2ccccc2/C1=C/c1cc(Cl)c(O)c(Cl)c1	i
CCCCCCC(COC(=O)c1cccnc1)(COC(=O)c1cccnc1)COC(=O)c1cccnc1	3%
COC(=O)N[C@H](C(=O)N1CCC[C@H]1c1ncc(-c2ccc3c(c2)O[C@@H](c2ccccc2)n2c-3cc3cc(-c4cnc([C@@H]5CCCN5C(=O)[C@@H](NC(=O)OC)C(C)C)[nH]4)ccc32)[nH]1)C(C)C	0%
Cc1noc(C)c1-c1ccc(Nc2nc(-c3ccncc3)nc3ccccc23)cc1F	i
CC(O)c1ccc(-c2ccc3ncnc(N4CCOCC4)c3c2)o1 (stereo not drawn)	10µM*	CHIKV nsP2 cell=u;NSP2 full ctr=16µM*;Furin counter=-8%;NS23 peptide cs=u;Papain cs=18%;nsP2pro confirm=4%;HCV NS3 counter=21µM*
CC1(C)CCCC2(C)c3c4c(c(=O)oc(=O)c3=CCC12)=CCC1C(C)(C)CCCC41C (stereo not drawn)	4%[10 µM]
CCCCCCCCn1cc(CC(N)=O)c2cc(-c3cccc(C)c3)ccc21	8%
O=S(=O)(Cc1ccccc1)N1CCC(n2cnnc2C2CC2)CC1	-1%
Cc1ccc(CN2CC(Oc3cccc(C(=O)N4CCOCC4)c3)C2)s1	-12%
SMILES	nsP2pro inh	others
CCCn1c(C)nc2c(NCCN(CC)CC)nc(C)nc21	-9%
O=C(COc1ccccc1CNc1ccc(F)cc1)Nc1ccc(Cl)cc1	29%
CC[C@]12C=CCN3CC[C@@]4(c5cc([C@@]6(C(=O)OC)CC7C[C@@H](C(C)(F)F)CN(Cc8c6[nH]c6ccccc86)C7)c(OC)cc5N(C)[C@H]4[C@@](O)(C(=O)OC)[C@@H]1OC(C)=O)[C@@H]32 (stereo partly drawn)	1%
COc1ccc(S(=O)(=O)N2CCN(S(=O)(=O)c3ccc(OC)cc3)CC2)cc1	1%
CC(=O)OC1C(OC(=O)c2ccccc2)C2C(C)(C)CC(=O)CC2(C)C23CCC(C)(C2)C(O)CC13 (stereo not drawn)	41%[10 µM]
O=C(O)[C@@H](O)[C@H](O)[C@H](O)[C@@H](O)C(=O)O	-2%
Cc1nc(-c2ccccc2Br)cc([C@H]2CN3CC[C@H]2C[C@@H]3CNC(=O)NC2CCCCC2)n1	5µM*	CHIKV nsP2 cell=-3%;NSP2 full ctr=u;Furin counter=u;NS23 peptide cs=16µM*;Papain cs=0%;nsP2pro confirm=8µM*;HCV NS3 counter=13µM*
Cc1cc(C)nc(NC(=S)N2CCN(c3nc4ccccc4s3)CC2)c1	-8%
CCN(CC)CCS(=O)(=O)[C@@H]1CCN2C(=O)c3coc(n3)CC(=O)C[C@H](O)/C=C(C)/C=C/CNC(=O)/C=C/[C@@H](C)[C@@H](C(C)C)OC(=O)[C@@H]12	60%
COc1ccc(NC(=O)c2c(NC(=O)c3ccncc3)sc3c2CCC(C(C)(C)C)C3)cc1 (stereo not drawn)	-18%
Cc1ccc2nc3sc(C(=O)NCCCN(C)C)cc3cc2c1	i
O=C1CC(c2c(F)cccc2Cl)c2c(ccc3ccccc23)N1 (stereo not drawn)	-15%
CCCCNC(=O)CN1CCN(c2ncc(NC(=O)c3ccc(Cl)cc3)cc2C(=O)O)CC1	u	CHIKV nsP2 cell=-16%;NSP2 full ctr=15µM*;Furin counter=-3%;NS23 peptide cs=-5%;Papain cs=-9%;nsP2pro confirm=-16%;HCV NS3 counter=i
CC/C=C/C=C/C1(C)OC(OC)=C(C(=O)C2C(C)C(=O)c3cc(OC)c(O)c(O)c3C2(C)O)C1=O (stereo not drawn)	-23%[10 µM]
COC(=O)C1CC2=CC(=O)CCC2(C)C23OC2CC2(C)C(CC[C@]24CCC(=O)O4)C13 (stereo partly drawn)	-9%
O=C1c2c(O)ccc(O)c2C(=O)c2c(NCCNCCO)ccc(NCCNCCO)c21	219%
C=CCc1ccc(O)c(OC)c1	-20%
